Bioassay records: PubChem BioAssay, several laboratories
In the library only some 4.5% were active in any assay of this set; here they are far more common.
CSC inhib: cancer stem cell viability inhibitors, primary screen, luminescence; cancer stem cell-like cells viability; 300,000 compounds, 1.1% hits; inhibition, % at 7.5 µM; AID 2717, 2010; in the data active means inhibition above about 75%; inconclusive means no clear call, values can overlap the other calls; tested in HMLE shEcad cells
Mdm2-MdmX inh: inhibitors of human Mdm2-MdmX association, primary screen, cell-based, luminescence, split luciferase, SaOS-2, uHTS; Protein Mdm4 (Homo sapiens) + E3 ubiquitin-protein ligase Mdm2 (Homo sapiens), …; SaOS-2 split-luciferase Mdm2/MdmX complementation; inhibition, % at 8 µM; 330,000 compounds, 3% hits; AID 485346, 2010;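 active means inhibition of at least 50% at 8 µM in the primary screen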
Target sequence (O15151 whole entry, looked up): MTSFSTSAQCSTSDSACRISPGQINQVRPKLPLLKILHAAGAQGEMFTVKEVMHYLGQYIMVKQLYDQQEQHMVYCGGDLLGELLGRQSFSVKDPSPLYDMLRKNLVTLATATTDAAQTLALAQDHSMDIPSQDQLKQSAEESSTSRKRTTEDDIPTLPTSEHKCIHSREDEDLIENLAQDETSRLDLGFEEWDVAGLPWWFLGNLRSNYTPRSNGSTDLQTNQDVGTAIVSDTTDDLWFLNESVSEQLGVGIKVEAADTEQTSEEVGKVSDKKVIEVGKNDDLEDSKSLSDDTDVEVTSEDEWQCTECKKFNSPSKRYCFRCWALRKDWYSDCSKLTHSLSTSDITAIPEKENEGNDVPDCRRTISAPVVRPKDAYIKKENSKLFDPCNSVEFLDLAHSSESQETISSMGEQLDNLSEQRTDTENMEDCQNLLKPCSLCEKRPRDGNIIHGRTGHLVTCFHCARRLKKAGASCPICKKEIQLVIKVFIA
Target sequence (Q00987 whole entry, looked up): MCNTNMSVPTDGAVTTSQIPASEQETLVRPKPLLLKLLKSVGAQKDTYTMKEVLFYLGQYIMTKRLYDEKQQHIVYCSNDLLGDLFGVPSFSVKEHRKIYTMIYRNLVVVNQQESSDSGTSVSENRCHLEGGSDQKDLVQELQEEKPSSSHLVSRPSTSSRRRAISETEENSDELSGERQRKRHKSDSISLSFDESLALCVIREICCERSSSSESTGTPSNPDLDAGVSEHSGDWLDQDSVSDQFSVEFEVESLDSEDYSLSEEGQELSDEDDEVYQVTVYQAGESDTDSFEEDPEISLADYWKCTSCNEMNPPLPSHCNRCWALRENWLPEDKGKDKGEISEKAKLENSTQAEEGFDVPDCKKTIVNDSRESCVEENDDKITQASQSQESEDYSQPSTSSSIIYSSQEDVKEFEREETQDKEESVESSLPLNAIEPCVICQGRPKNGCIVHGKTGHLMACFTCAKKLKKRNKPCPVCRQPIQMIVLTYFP
Gli-Sufu antag: Gli-Sufu pathway antagonists, primary screen, luciferase luminescence, Sufu-KO-LIGHT cells, uHTS; Sufu-KO-LIGHT fibroblasts, Gli luciferase reporter luminescence; inhibition, % at 5 µM; 340,000 compounds, 0.74% hits; AID 588413, 2011;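 active means inhibition above about 55%, limit read from the data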;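 further: 0% = DMSO-treated cells and 100% = wells with medium but no cells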
Jurkat NFkB inh: inhibitors of induced NF-kB luciferase reporter, primary screen, TCR NF-kB activation inhibitor project, cell-based, luminescence, uHTS; 330,000 compounds, 0.53% hits; inhibition, % at 4 µM; Jurkat, PMA/ionomycin-induced NF-kB luciferase reporter; AID 435003, 2010; in the data active means inhibition above about 50%
697 NFkB inh: inhibitors of PMA/ionomycin-induced NF-kB reporter, 697 cells, primary screen, B-cell NF-kB inhibitor project, cell-based, luminescence, uHTS; 697 B-cell NF-kB luciferase reporter, 16 h; inhibition, % at 4 µM; 330,000 compounds, 0.33% hits; AID 435022, 2010; in the data active means inhibition above about 35%
Beta cell apopt: inhibitors of cytokine-induced beta cell apoptosis, primary screen, luminescence; protection from apoptosis, % (test concentration not listed); INS-1E cytokine-induced death, ATP luminescence, 48 h; percent of positive-control rescue, neutral wells zero; 300,000 compounds, 0.8% hits;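 active means Every replicate reaches about 75%, or at least half do and their mean reaches it too, limit read from the data; inconclusive means At least half of replicates reach the limit but their mean does not; inactive means Under half of replicates reach the limit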;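 further: 0% = cytokine-treated negative control wells and 100% = positive control rescue; higher means more ATP so stronger rescue from cytokine killing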
Gli antag conf: Gli-SUFU pathway antagonists, confirmation, single concentration, luciferase luminescence, Sufu-KO-LIGHT cells; Gli luciferase reporter; inhibition, % at 5 µM; shares compounds with Gli-Sufu antag; 2,500 compounds, 40% hits;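 active means mean inhibition at 5 µM reaching about 45%, limit read from the data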;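 further: plate controls were DMSO-treated cells for no effect and wells lacking cells for full effect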
Gli cytotox: cytotoxicity in Sufu-KO-LIGHT cells, confirmation, cytotoxicity control for Gli-SUFU antagonist project, cell-based, ATP luminescence, single concentration; shares compounds with Gli-Sufu antag; cytotoxicity, % at 5 µM; 2,500 compounds, 32% hits;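 active means mean cytotoxicity at 5 µM above about 25%, limit read from the data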;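 further: cells exposed to compound overnight for roughly 16 to 18 hours; plate controls were DMSO wells with cells for no effect and medium without cells for full effect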
Wnt3a counter: Wnt3a reporter signal inhibition, confirmation, counter-screen for Gli-SUFU antagonist project, Wnt-LIGHT cells, luminescence, single concentration; Wnt3a-driven luciferase reporter; inhibition, % at 6.25 µM; shares compounds with Gli-Sufu antag; 2,500 compounds, 20% hits;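 active means mean inhibition above about 25%, limit read from the data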
The depositor's hits bear a star; ? = inconclusive; · = not tested or not shown.

SMILES | CSC inhib | Mdm2-MdmX inh | Gli-Sufu antag | Jurkat NFkB inh | 697 NFkB inh | Beta cell apopt | Gli antag conf | Gli cytotox | Wnt3a counter
COc1ccccc1-c1sc2ccccc2c1-c1ccc(O)cc1 | · | 25 | -6 | 4 | 4 | 6 | · | · | ·
O=C1/C(=C\c2cccc(O)c2)SC(=S)N1Cc1ccccc1 | 20 | 22 | -1 | -23 | 6 | -6 | · | · | ·
CN(C)CCCNc1c2c(nc3ccccc13)CCC2 | 3 | 24 | 11 | 12 | 8 | 24 | · | · | ·
CCCN(CC(=O)Nc1ccccc1C)C(=O)/C=C/c1ccc(S(=O)(=O)N2CCCCCC2)cc1 | 3 | 25 | 4 | 3 | 1 | 8 | · | · | ·
CC1(C)Cc2ccccc2C2=C(C(=O)N3CCCCCC3)C(=O)C(=O)N21 | -18 | 5 | 72* | 0 | -2 | -9 | 12 | 11 | -6
Cn1cc(CNCc2ccc(OC(F)(F)F)cc2)c(-c2ccc3c(c2)OCCO3)n1 | 30 | 29 | 60* | 39 | -60 | 142* | 63* | 36* | 26*
Cc1ccccc1NC(=O)Cn1nnc(-c2ccc(CN3CCC(C)CC3)cc2)n1 | 16 | -3 | -8 | -9 | 2 | -1 | · | · | ·
CC(C)C[C@@H](CO)N1CCN(Cc2cccc(C#N)c2)CCC1=O | 6 | 20 | 5 | 3 | 21 | 0 | · | · | ·
COc1cc(C(=O)O/N=C2\C=CC(=O)C=C2C)cc(OC)c1OC | 3 | 29 | 3 | 7 | 4 | -23 | · | · | ·
COc1cc2ncnc(NCCc3ccccc3)c2cc1OC | 40 | 38 | 60* | 24 | 9 | 25 | 32 | -1 | -27
CC1CC(C)CN(CCCNC(=O)c2ccc(CS(=O)(=O)Cc3cccc(Cl)c3)o2)C1 (stereo not given) | -8 | 11 | 54 | 5 | 10 | 3 | 26 | 9 | -33
Cc1ccc(S(=O)(=O)N(CC(=O)Nc2ccc(Cl)cc2)C(=O)N2CCN(C)CC2)cc1 | · | -6 | -10 | 8 | -4 | · | · | · | ·
CCCCCCCCCCCCCCCC[N+](C)(C)Cc1ccc(F)cc1 | · | · | 40 | · | · | · | · | · | ·
CCOC(=O)N1CCN(C(=O)Cc2ccccc2OC)CC1 | -12 | 11 | -8 | -3 | 17 | -3 | · | · | ·
CSc1ccccc1C(=O)N(C)C(c1ccccc1)c1ccccc1 | -9 | 13 | 15 | 24 | -5 | · | · | · | ·
Cc1ccc(C(=O)NC(=S)/C=C2\N(C)c3ccccc3C2(C)C)cc1 | 11 | 19 | 77* | 41 | -4 | 94* | 27 | 12 | -10
COc1ccc(OC)c(NC(=O)CN(c2ccc(C)cc2)S(=O)(=O)c2c(C)noc2C)c1 | 8 | 6 | 7 | -4 | 10 | 8 | · | · | ·
CCOc1ccc(C2=Nn3cnnc3SC2)cc1 | -18 | 2 | 99* | 9 | 4 | -1 | 14 | 20 | 27*
Cc1ccc(NC(=O)Cn2nc(-c3ccccc3Cl)ccc2=O)c(Br)c1 | 11 | -36 | 57* | 2 | -7 | -2 | 14 | 20 | -7
CCOC(=O)c1ncccc1NC(=O)CC(=O)Nc1cccnc1C(=O)OCC | -6 | 20 | -1 | 4 | -2 | -3 | · | · | ·
CCC(C(=O)NC1CCCCCC1)c1ccccc1 (stereo not given) | 7 | -39 | 3 | 3 | 27 | 1 | · | · | ·
Cc1[nH]c(C)c(S(=O)(=O)Nc2ccccc2Cl)c1C(=O)N1CCCC1 | 4 | 15 | 58* | -3 | 7 | -4 | 20 | -1 | 5
COc1ccc(CN(C2CCCC2)S(=O)(=O)c2ccc(-n3cnnn3)cc2)cc1 | -2 | 28 | 58* | 8 | -10 | 3 | 14 | 11 | 1
COc1cccc(COc2cc3ccccc3nc2C)c1 | 15 | -9 | 53 | 32 | 9 | 98* | 58* | 30* | 15
Cc1ccc(C)c(NC(=S)Nc2cccc3cnccc23)c1 | 10 | 36 | -15 | 3 | 0 | · | · | · | ·
SMILES | CSC inhib | Mdm2-MdmX inh | Gli-Sufu antag | Jurkat NFkB inh | 697 NFkB inh | Beta cell apopt | Gli antag conf | Gli cytotox | Wnt3a counter
CCOc1ccc(NS(=O)(=O)c2cccc(C(=O)N3CCN(C/C=C/c4ccccc4)CC3)c2)cc1 | · | · | 54 | · | · | · | 34 | 13 | -52
Cc1cc(-c2n[nH]c(=S)n2Cc2ccco2)nn1C | 8 | 3 | 4 | -27 | -36 | 2 | · | · | ·
NC(=O)NC(=O)C(c1ccccc1)N1CCN(S(=O)(=O)Cc2ccccc2)CC1 (stereo not given) | · | 21 | 6 | 7 | 20 | 0 | · | · | ·
COC(=O)c1ccc2c(c1)C(NC(C)=O)CCc1cc(OC)c(OC)c(OC)c1-2 (stereo not given) | · | · | 65* | · | · | · | 60* | 57* | 14
CN1/C(=C\C(=O)c2cccnc2)C(C)(C)c2ccccc21 | -8 | 24 | 5 | -26 | -31 | -8 | · | · | ·
c1ccc(-c2csc3ncnc(NCC4COc5ccccc5O4)c23)cc1 (stereo not given) | 50 | · | 84* | · | · | 127* | 88* | 45* | 26*
COc1ccc(O)c(CN2CC3CCC(CC3)C2)c1 | · | · | 1 | · | · | · | · | · | ·
C=COC(=O)NC1CCc2cc(OC)c(OC)c(OC)c2-c2ccc(SC)c(=O)cc21 (stereo not given) | · | · | 66* | · | · | · | 64* | 63* | 40*
N/C(=N\NS(=O)(=O)c1ccccc1C(F)(F)F)c1ccccn1 | 5 | 5 | 0 | -16 | -3 | 1 | · | · | ·
CN1/C(=C\C=N\NC(=O)c2cccnc2)C(C)(C)c2ccccc21 | -18 | 12 | 2 | 7 | 4 | 37 | · | · | ·
Cn1nccc1C(=O)Nc1cccc(S(=O)(=O)N2CCOCC2)c1 | -21 | 18 | 9 | 6 | -10 | · | · | · | ·
COc1ccc(C(=O)C[n+]2cc(-c3ccc(OC)cc3)n3c2CCCC3)cc1 | -6 | 37 | 73* | 37 | -19 | 72 | 68* | 26* | -4
CC(C)C(=O)NC(=S)/C=C1/N(C)c2ccccc2C1(C)C | -2 | 28 | 56* | 32 | -13 | 109* | 57* | 17 | 12
